Experimental data reported in PubChem BioAssay (Tox21).
“And” between values parts separate entries of the source, which are not always exact repeats. Equal values may be shown once. Results filed as inconclusive are left out. A call without a number means that no potency is given here. More than one record can exist for a structure, and the calls need not agree. The source made the active and inactive calls. Unless noted, calls follow the shape of the full dose curve.

Key:
[1] = Nuclear factor erythroid 2-related factor 2/antioxidant responsive element (Nrf2/ARE) small molecule agonists: qHTS cell viability counter screen in human keratinocytes (AID 1919968; active = well fitted cell-killing curve with a large enough effect in the repeat runs; also: nearly all actives have a fitted effect of over 55% in size; also: potency is read from the fitted curve at half-maximal effect)
Procedure, shortened: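 KeratinoSens HaCaT cells, 1,500/well, preincubated 5 h, then exposed to compounds in DMSO for 23 h at 37 C/5% CO2. Viability read as CellTiter-Fluor fluorescence after 1 h, in the same wells as the ARE-luciferase read.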

[2] = Nuclear factor erythroid 2-related factor 2/antioxidant responsive element (Nrf2/ARE) small molecule agonists: luciferase reporter gene qHTS assay in human keratinocytes (AID 1919969); also: nearly all actives have a fitted effect of over 35% in size; also: potency is read from the fitted curve at half-maximal effect
[3] = biological target: Gonadotropin-releasing hormone receptor (Homo sapiens) (UniProt P30968); assay: Human gonadotropin-releasing hormone receptor (GnRHR) small molecule agonists, calcium flux assay in GnRHR-HEK293 cells (AID 1920063); also: nearly all actives have a fitted effect of over 35% in size
Sequence of Gonadotropin-releasing hormone receptor (Homo sapiens) (P30968 whole entry, looked up): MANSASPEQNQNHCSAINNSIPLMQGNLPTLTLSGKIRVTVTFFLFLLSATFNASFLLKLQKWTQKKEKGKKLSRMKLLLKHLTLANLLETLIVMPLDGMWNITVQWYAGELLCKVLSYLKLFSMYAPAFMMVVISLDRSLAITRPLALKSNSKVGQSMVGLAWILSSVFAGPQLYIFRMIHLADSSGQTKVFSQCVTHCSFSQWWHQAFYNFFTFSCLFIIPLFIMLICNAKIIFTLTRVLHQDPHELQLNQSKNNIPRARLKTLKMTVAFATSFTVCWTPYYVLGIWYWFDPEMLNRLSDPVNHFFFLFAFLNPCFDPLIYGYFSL
Procedure, shortened: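 HEK293 cells stably expressing human GnRHR were dye-loaded for 1 h at 37 C. Compound was added in agonist mode and fluorescence (Ex/Em 480/540) recorded kinetically for 3 min. Fifteen concentrations, triplicates.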

[4] = p53 small molecule agonists, cell-based qHTS assay with human liver microsomes (AID 1963577);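 also: p53 response element beta-lactamase reporter cells with liver microsomes plus NADPH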
Procedure, shortened: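 Metabolically competent format: test substances, human liver microsomes and NADPH (both 0.5 mg/mL final) incubated with p53RE-bla cells 16 h at 37 C. Beta-lactamase reporter signal then quantified by fluorescence.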

[5] = p53 small molecule agonists, cell-based qHTS assay with rat liver microsomes (AID 1963578); also: potency is read from the fitted curve at half-maximal effect
Procedure, shortened: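 Each plate received p53RE-bla cells, then compound, then rat liver microsomes and NADPH (both 0.5 mg/mL final). Plates were held 16 h at 37 C, and beta-lactamase activity was detected with LiveBLAzer over 2 h.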

[6] = p53 small molecule agonists, cell-based qHTS assay with human liver microsomes: qHTS cell viability counter screen (AID 1963579); also: nearly all actives have a fitted effect of over 45% in size; also: potency is read from the fitted curve at half-maximal effect
Procedure, shortened: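 Tox21 library compounds, delivered from DMSO stocks, were tested on p53RE-bla cells together with 0.5 mg/mL human liver microsomes and 0.5 mg/mL NADPH (final) over 16 h at 37 C; CellTiter-Glo luminescence served as the cytotoxicity measure.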

[7] = p53 small molecule agonists, cell-based qHTS assay with rat liver microsomes: qHTS cell viability counter screen (AID 1963580); also: nearly all actives have a fitted effect of over 45% in size; also: potency is read from the fitted curve at half-maximal effect
Procedure, shortened: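 In HCT-116 cells carrying a p53 response element-bla reporter, compounds were metabolically activated in situ by rat liver microsomes with NADPH over 16 h. Cell ATP content then served as the cytotoxicity measure.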

[8] = p53 small molecule agonists, cell-based qHTS assay: qHTS cell viability counter screen (AID 1963581); also: nearly all actives have a fitted effect of over 45% in size
Procedure, shortened: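 p53RE-bla HCT-116 cells, compounds added 5 h after plating and incubated 16 h at 37 C. Cytotoxicity measured in the same wells as intracellular ATP by CellTiter-Glo luminescence after 30 min at room temperature.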

[9] = biological target: 5-hydroxytryptamine receptor 2A (Homo sapiens) (UniProt P28223); assay: 5-hydroxytryptamine receptor 2A (HTR2A) small molecule antagonists, cell-based qHTS assay (AID 1963586); also: nearly all actives have a fitted effect of over 45% in size
Sequence of 5-hydroxytryptamine receptor 2A (Homo sapiens) (P28223 whole entry, looked up): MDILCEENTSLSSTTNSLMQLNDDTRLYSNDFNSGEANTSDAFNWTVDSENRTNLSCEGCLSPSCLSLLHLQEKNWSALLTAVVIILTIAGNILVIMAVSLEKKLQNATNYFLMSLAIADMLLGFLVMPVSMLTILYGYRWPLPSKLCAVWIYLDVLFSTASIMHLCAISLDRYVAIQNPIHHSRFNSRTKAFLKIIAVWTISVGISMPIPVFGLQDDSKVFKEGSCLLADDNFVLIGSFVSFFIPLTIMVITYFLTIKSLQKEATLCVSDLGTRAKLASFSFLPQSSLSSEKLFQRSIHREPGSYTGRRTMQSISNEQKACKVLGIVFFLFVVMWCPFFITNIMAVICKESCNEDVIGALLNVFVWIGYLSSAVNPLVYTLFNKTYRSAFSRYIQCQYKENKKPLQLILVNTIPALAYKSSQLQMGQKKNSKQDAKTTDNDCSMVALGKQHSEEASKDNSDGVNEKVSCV
Procedure, shortened: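 Antagonist-mode intracellular calcium assay: DOI (4 nM) added after 5 min compound pre-incubation at room temperature to dye-loaded HTR2A-CHO cells. Fluorescence followed for 3 min, sampled every second.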

[10] = biological target: 5-hydroxytryptamine receptor 2A (Homo sapiens) (UniProt P28223); assay: 5-hydroxytryptamine receptor 2A (HTR2A) small molecule agonists, cell-based qHTS assay (AID 1963587); also: nearly all actives have a fitted effect of over 30% in size
Procedure, shortened: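 HTR2A-CHO cells, plated 18 h at 37 C/5% CO2, dye-loaded 1 h at 37 C; compounds in DMSO added by pin tool (agonist mode). Intracellular calcium flux read as kinetic fluorescence on FDSS over 2 min at 1 s intervals.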

[11] = biological target: Muscarinic acetylcholine receptor M1 (Homo sapiens) (UniProt P11229); assay: Cholinergic receptor muscarinic 1 (CHRM1) small molecule antagonists, cell-based qHTS assay (AID 1963588); also: nearly all actives have a fitted effect of over 40% in size
Sequence of Muscarinic acetylcholine receptor M1 (Homo sapiens) (P11229 whole entry, looked up): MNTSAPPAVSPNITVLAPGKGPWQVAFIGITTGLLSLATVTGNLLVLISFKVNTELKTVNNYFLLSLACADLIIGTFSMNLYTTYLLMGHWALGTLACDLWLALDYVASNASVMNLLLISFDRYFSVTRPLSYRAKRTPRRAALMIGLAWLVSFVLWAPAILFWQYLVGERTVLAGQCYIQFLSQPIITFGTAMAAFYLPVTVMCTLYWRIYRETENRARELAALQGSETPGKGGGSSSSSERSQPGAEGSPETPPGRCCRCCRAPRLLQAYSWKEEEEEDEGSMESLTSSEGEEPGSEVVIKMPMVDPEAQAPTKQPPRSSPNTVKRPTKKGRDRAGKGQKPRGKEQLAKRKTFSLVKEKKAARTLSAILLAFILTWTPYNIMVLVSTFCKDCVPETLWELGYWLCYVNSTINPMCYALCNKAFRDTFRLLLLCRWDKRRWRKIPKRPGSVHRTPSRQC
Procedure, shortened: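 CHRM1-CHO calcium-flux assay, antagonist mode. Cells were seeded 18 h, dye-loaded 1 h at 37 C and given compound for 5 min at RT, then acetylcholine was added at 50nM. FDSS fluorescence was read 3 min; 15 concentrations, three runs.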

[12] = biological target: Muscarinic acetylcholine receptor M1 (Homo sapiens) (UniProt P11229); assay: Cholinergic receptor muscarinic 1 (CHRM1) small molecule agonists, cell-based qHTS assay (AID 1963589); also: nearly all actives have a fitted effect of over 35% in size
Procedure, shortened: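 CHO cells stably expressing human CHRM1 were loaded with calcium dye for 1 h at 37 C, then compound was added in agonist mode. Intracellular calcium fluorescence was followed kinetically at 1 s intervals. Fifteen concentrations were tested in three independent runs.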

[13] = cAMP Responsive Elements (CRE) small molecule agonists, cell-based qHTS assay (AID 1963590)
Procedure, shortened: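 CRE-bla HEK 293T cells, 2,000/well in DMEM with 10% dialyzed FBS and 25 mM HEPES, pre-incubated 18 h at 37 C, then exposed to compound 3 h at 37 C. Beta-lactamase reporter read with LiveBLAzer B/G FRET substrate after 2 h at room temperature.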

[14] = cAMP Responsive Elements (CRE) small molecule antagonists, cell-based qHTS assay (AID 1963591; active = well fitted inhibition curve with a large enough effect in the signal ratio in the repeat runs, not every such curve was filed as active; the % refers to the signal ratio; also: potency is read from the fitted curve at half-maximal effect)
Procedure, shortened: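 CRE-bla HEK293T cells plated 18 h, then given compound plus NKH477 at 0.25 uM final for 3 h at 37C. Beta-lactamase reporter read with LiveBLAzer B/G FRET substrate after 2 h at room temperature.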

[15] = biological target: Beta-2 adrenergic receptor (Homo sapiens) (UniProt P07550); assay: Adrenergic beta2 receptor (ADRB2) small molecule antagonists, cell-based qHTS assay (AID 1963592); also: nearly all actives have a fitted effect of over 50% in size; also: potency is read from the fitted curve at half-maximal effect
Sequence of Beta-2 adrenergic receptor (Homo sapiens) (P07550 whole entry, looked up): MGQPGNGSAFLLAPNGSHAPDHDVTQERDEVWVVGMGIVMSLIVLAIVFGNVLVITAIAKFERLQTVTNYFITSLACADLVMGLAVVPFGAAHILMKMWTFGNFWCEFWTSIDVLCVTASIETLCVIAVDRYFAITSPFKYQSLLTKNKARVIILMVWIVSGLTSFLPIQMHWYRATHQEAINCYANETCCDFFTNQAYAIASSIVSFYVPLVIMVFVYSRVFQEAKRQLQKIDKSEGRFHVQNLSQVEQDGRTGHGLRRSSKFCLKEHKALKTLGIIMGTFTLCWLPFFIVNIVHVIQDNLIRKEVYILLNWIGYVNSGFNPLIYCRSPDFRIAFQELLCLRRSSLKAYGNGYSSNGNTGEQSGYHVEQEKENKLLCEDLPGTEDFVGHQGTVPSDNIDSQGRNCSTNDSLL
Procedure, shortened: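 Cells (CHO, stable ADRB2 overexpression) incubated 18-20hr at 37C; compounds added from DMSO; agonist mix (1nM isoproterenol, 100uM IBMX, 25uM Ro-20-1724) added; 0.5hr RT; d2-cAMP and anti-cAMP-cryptate added; 1hr RT; 665/615 nm read.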

[16] = biological target: D(2) dopamine receptor (Homo sapiens) (UniProt P14416); assay: Dopamine D2 receptor (DRD2) small molecule agonists, cell-based qHTS assay (AID 1963594); also: nearly all actives have a fitted effect of over 35% in size
Sequence of D(2) dopamine receptor (Homo sapiens) (P14416 whole entry, looked up): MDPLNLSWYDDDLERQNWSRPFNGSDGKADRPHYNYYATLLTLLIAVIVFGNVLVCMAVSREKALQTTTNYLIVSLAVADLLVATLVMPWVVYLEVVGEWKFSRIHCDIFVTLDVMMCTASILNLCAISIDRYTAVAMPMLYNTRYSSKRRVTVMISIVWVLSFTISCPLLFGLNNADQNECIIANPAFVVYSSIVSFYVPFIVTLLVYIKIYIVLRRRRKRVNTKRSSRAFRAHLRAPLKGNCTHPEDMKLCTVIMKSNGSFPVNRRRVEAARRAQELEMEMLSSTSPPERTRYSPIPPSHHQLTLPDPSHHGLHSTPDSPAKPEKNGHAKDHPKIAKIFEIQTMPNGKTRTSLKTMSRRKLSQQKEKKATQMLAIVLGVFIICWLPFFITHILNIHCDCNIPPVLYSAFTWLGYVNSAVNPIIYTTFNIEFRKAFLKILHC
Procedure, shortened: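 HEK293 cells stably expressing DRD2 were cultured 24 h at 37 C, then given Ro20-1724 (0.1 mM final) and compounds for 10 min at room temperature. NKH477 (200nM) was then added for 30 min. cAMP was read by HTRF.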

[17] = biological target: D(2) dopamine receptor (Homo sapiens) (UniProt P14416); assay: Dopamine D2 receptor (DRD2) small molecule antagonists, cell-based qHTS assay (AID 1963595; active = well fitted inhibition curve with a large enough effect in the signal ratio in the repeat runs, with a control signal flat; the % refers to the signal ratio; also: potency is read from the fitted curve at half-maximal effect)
Procedure, shortened: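 Stable D2 receptor HEK293 line, 24 h after seeding. Compound preincubated 10 min, then quinpirole (12 nM) with forskolin analogue NKH477 (200 nM), 30 min, room temperature. Detection by time-resolved FRET of cAMP.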

[18] = p53 small molecule agonists, cell-based qHTS assay (AID 1963582; active = well fitted activation curve with a large enough effect in the signal ratio in the repeat runs, not every such curve was filed as active; the % refers to the signal ratio; also: potency is read from the fitted curve at half-maximal effect)
Procedure, shortened: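 p53RE-bla reporter cells, compounds added in DMSO after 5 h plating, incubated 16 h at 37 C. Beta-lactamase read via 2 h room-temperature LiveBLAzer B/G FRET substrate, fluorescence intensity.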

[19] = biological target: Beta-2 adrenergic receptor (Homo sapiens) (UniProt P07550); assay: Adrenergic beta2 receptor (ADRB2) small molecule agonists, cell-based qHTS assay (AID 1963593);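 also: CHO cells stably overexpressing human ADRB2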
Procedure, shortened: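 CHO cells stably over-expressing ADRB2 were plated overnight at 37C, then dosed with compounds plus a stimulation mix containing 100uM IBMX and 25uM Ro-20-1724 for 0.5hr at room temperature. cAMP was measured by HTRF competition, 1hr.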

[20] = G protein-coupled receptor (GPCR) small molecule agonists, calcium flux assay: HEK293 wild type cell line counter screen (AID 1920065)
Procedure, shortened: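 Wild-type HEK293 cells plated 18 h, loaded with calcium dye 1 h at 37 C, then compounds added in agonist mode (ATP as positive control). Kinetic fluorescence Ex/Em 480/540 recorded 3 min at 1 sec intervals; 15 concentrations, triplicate.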

SMILES	Potency [1]	Potency [2]	Potency [3]	Potency [4]	Potency [5]	Potency [6]	Potency [7]	Potency [8]	Potency [9]	Potency [10]	Potency [11]	Potency [12]	Potency [13]	Potency [14]	Potency [15]	Potency [16]	Potency [17]	Potency [18]	Potency [19]	Potency [20]
Cc1ccc(C)c(C)c1	inactive	inactive	inactive	inactive	inactive	inactive	inactive	inactive	inactive	inactive	inactive	inactive	inactive	inactive	inactive	inactive	inactive	–	–	–
CCc1cccc2c3c([nH]c12)C(CC)(CC(=O)O)OCC3 (configuration not stated)	inactive	inactive	inactive	inactive	–	–	inactive	–	–	–	–	–	inactive	–	inactive	–	inactive and 23.7 µM (active)	inactive	inactive	–
CC(=O)Nc1c(I)c(NC(C)=O)c(I)c(C(=O)O)c1I	inactive	inactive	inactive	–	–	inactive	inactive	–	–	–	–	–	inactive	inactive	inactive	inactive	inactive	–	–	–
CC(C)=CCC/C(C)=C/C=O	inactive	inactive	inactive	inactive	inactive	inactive	–	inactive	inactive	inactive	inactive	inactive	inactive	inactive	inactive	inactive	inactive	–	inactive	–
CC1=CC2C3CC(C=C3C)C2C1 (configuration not stated)	inactive	inactive	inactive	–	–	inactive	inactive	inactive	inactive	inactive	–	inactive	inactive	inactive	inactive	inactive	inactive	–	–	–
COc1cc([C@@H]2c3cc4c(cc3[C@H](O)[C@H]3COC(=O)[C@H]23)OCO4)cc(OC)c1OC	inactive	54.4 nM (active) and 53.1 nM (active)	inactive	inactive	inactive	–	inactive	–	–	–	–	–	–	–	–	inactive	inactive	inactive	inactive	–
CCCCCC1=CCCC1=O	inactive	inactive	inactive	–	–	inactive	–	inactive	–	inactive	inactive	inactive	inactive	inactive	inactive	inactive	inactive	–	inactive	–
[Na+]	inactive	inactive	inactive	inactive	inactive	inactive	inactive	–	inactive	inactive	–	inactive	inactive	–	inactive	inactive	inactive	inactive	inactive	–
C/C=C1/CC2C=CC1C2 (configuration not stated)	inactive	inactive	inactive	inactive	inactive	inactive	inactive	inactive	inactive	inactive	inactive	inactive	inactive	inactive	inactive	inactive	inactive	inactive	inactive	inactive
Cc1ccc(C)c(O)c1	inactive	inactive	inactive	inactive	inactive	inactive	–	inactive	inactive	inactive	inactive	inactive	inactive	–	inactive	inactive	inactive	inactive	inactive	–
O=C(OCc1ccccc1)c1ccccc1	inactive	inactive	inactive	–	–	–	inactive	inactive	inactive	inactive	inactive	inactive	inactive	–	inactive	inactive	inactive	–	inactive	–
Oc1c(Cl)cc(Cl)c(Cl)c1Cl	inactive	inactive	inactive	inactive	–	inactive	inactive	inactive	inactive	inactive	inactive	inactive	–	inactive	inactive	inactive	inactive	–	–	–
Oc1ccc(Cl)cc1Cc1cc(Cl)ccc1O	27.8 µM (active) and 61.1 µM (active)	inactive and 33.5 µM (active)	inactive	–	–	40.8 µM (active) and inactive	41.5 µM (active) and inactive	–	inactive	inactive	–	inactive	–	49.4 µM (active)	48.6 µM (active)	inactive	inactive	–	–	–
Clc1ccc(Cl)c(Cl)c1Cl	inactive	inactive	inactive	–	inactive	inactive	inactive	inactive	inactive	inactive	inactive	inactive	inactive	inactive	inactive	inactive	inactive	inactive	–	–
c1ccc2c(c1)c1cccc3ccc4cccc2c4c31	inactive	inactive	inactive	inactive	32.2 µM (active)	inactive	inactive	inactive	–	–	–	–	inactive	inactive	inactive	–	inactive	45.4 µM (active) and inactive	–	–
CC(=O)c1ccccc1	inactive	inactive	inactive	inactive	inactive	–	–	inactive	–	inactive	inactive	inactive	inactive	inactive	inactive	inactive	inactive	inactive	–	–
C[C@]12C[C@H](O)[C@H]3[C@@H](CCC4=CC(=O)CC[C@@]43C)[C@@H]1CC[C@@H]2C(=O)CO	inactive	inactive	inactive	inactive	inactive	inactive	inactive	–	inactive	inactive	inactive	inactive	–	–	inactive	inactive	inactive	inactive	inactive	–
O=c1[nH]cnc2c1ncn2[C@H]1CC[C@@H](CO)O1	inactive	inactive	inactive	–	–	inactive	–	inactive	–	–	–	–	inactive	–	inactive	inactive	inactive	–	inactive	–
